Drawing on PubChem BioAssay (EPA / NIEHS), this text covers outcome and AC50 for 40 compounds.

Results filed as inconclusive are left out. The source made the active and inactive calls. Rule for the calls: active = hit-call score of the fitted dose curve at least 0.9, where 1 is the maximum; inconclusive = response in the unintended direction; inactive = score below 0.9.

Sequence of Estrogen receptor beta (Homo sapiens) (Q92731 whole entry, looked up, the tested form may be a part): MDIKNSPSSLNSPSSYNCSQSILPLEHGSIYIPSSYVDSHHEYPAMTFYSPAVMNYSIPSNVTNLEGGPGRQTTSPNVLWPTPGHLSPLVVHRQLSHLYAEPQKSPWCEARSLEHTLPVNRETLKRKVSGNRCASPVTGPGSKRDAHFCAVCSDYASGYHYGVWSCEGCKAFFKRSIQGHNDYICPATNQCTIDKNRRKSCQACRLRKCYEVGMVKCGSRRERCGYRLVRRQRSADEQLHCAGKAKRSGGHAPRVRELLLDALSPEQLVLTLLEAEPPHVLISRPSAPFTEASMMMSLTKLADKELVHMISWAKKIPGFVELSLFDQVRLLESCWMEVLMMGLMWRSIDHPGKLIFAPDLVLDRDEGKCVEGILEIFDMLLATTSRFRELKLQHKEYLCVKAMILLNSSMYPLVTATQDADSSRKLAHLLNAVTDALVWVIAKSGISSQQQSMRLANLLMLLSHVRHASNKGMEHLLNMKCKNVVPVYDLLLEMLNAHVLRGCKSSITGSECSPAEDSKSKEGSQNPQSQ

The target of this assay is Estrogen receptor beta (Homo sapiens) (UniProt Q92731). Kind of assay: OT_ER_ERbERb_0480: Odyssey Thera (OT) 8-hour HEK293T Protein-Complementation Assay for Estrogen Receptor-beta/-beta Homodimer (AID 2283357). Here is the method:
OT_ER_ERbERb_0480 is a cell-based assay that uses HEK293T, a human kidney cell line, with measurements taken at 8 hours after chemical dosing in a 384-well plate.OT_ER_ERbERb_0480 is one of one assay component(s) measured or calculated from the OT_ER_ERbERb_0480 assay. It is designed to make measurements of protein fragment complementation, a form of binding reporter, as detected with fluorescence intensity signals by Protein-fragment Complementation technology.Data from the assay component OT_ER_ERbERb_0480 was analyzed into 1 assay endpoint. This assay endpoint, OT_ER_ERbERb_0480, was analyzed in the positive analysis fitting direction relative to DMSO as the negative control and baseline of activity. Using a type of binding reporter, measures of receptor for gain-of-signal activity can be used to understand the binding at the pathway-level as they relate to the gene ESR2. Furthermore, this assay endpoint can be referred to as a primary readout, because the performed assay has only produced 1 assay endpoint. To generalize the intended target to other relatable targets, this assay endpoint is annotated to the nuclear receptor intended target family, where the subfamily is steroidal.
Protein-fragment complementation assay, or PCA, is a method for the identification and quantification of protein-protein interactions. In the PCA, the proteins of interest ("bait" and "prey") are each covalently linked to fragments of a third protein (e.g. DHFR, which acts as a "reporter"). Interaction between the bait and the prey proteins brings the fragments of the reporter protein in close proximity to allow them to form a functional reporter protein whose activity can be measured. The OT ER beta / ER beta assay is a homodimer PCA of the ligand binding domain (LBD; amino acids 310-547) of human ER beta stably expressed in HEK293T cells. […] Cells are fixed in 4 percent formaldehyde and stained with Draq5 (BioStatus) to identify cells prior to signal detection. Fluorescent signal in the basal state of the assay is very low and is primarily punctuate and cytoplasmic. Modulation of this assay is quantified as an increase in mean fluorescence intensity in the nucleus (for agonists) or in the nucleus and cytoplasm (antagonists) relative to vehicle controls, and can be quantified on a high content imaging device or a laser scanning cytometer. The latter instrument is favored for this assay because of the rapid mode of data acquisition, the ability to acquire data from the entire cell population in a well (as opposed to a fraction of the well on the high content devices) and the larger dynamic range typically achieved with this instrument. To assess sensitivity of the ER beta/ER beta LBD assay to ligand, cells were treated with the ER agonist 17- beta-estradiol (E2) in 10-point concentration- response format for 8 hours and monitored response on a laser scanning plate cytometer (Acumen eX3; TTP Lab Tech).
On to `CN(C)c1ccc(N=Nc2ccccc2C(=O)O)cc1`, for which the outcome was inactive. As for `NC(=O)c1ccccc1O`, the compound was called inactive. On the same count and under the same terms, the value for `CN(C)c1ccc(C(=N)c2ccc(N(C)C)cc2)cc1` was “inactive”. Still for that read-out and setting: in the case of `CCOC(=O)CC` it was “inactive”. Turning to `O=c1cc(-c2ccccc2)oc2ccccc12`, the compound was called inactive. In the case of `Cc1ccc(N/N=c2\c(=O)cc/c(=N/Nc3ccc(S(=O)(=O)O)cc3)c2=O)c(C)c1`, the result was inactive. In the case of `CCCc1ccc(OC)cc1`, the result was inactive.

Take `C=CC(=O)NC(C)(C)CS(=O)(=O)O`: the compound was classed as inactive. Regarding `O=C1C(N(CO)C(=O)NCO)N(CO)C(=O)N1CO` (stereo not given), the compound was classed as inactive. As for `CC(C)=CCC[C@H](C)CCO`, the compound was classed as inactive. In the case of `CCCCCCCOC(=O)CCC`, the call was inactive. As to `O=C(C=Cc1ccccc1)OCc1ccccc1`, the call was inactive. As to `CCO[Si](C)(OCC)OCC`, the call was inactive. The same measure, in the same setting: the value for `CCCCCCCC/C=C\CCCCCCCC(=O)O` was “inactive”; that for `Cn1c([N+](=O)[O-])cnc1COC(N)=O` was “inactive”; that for `CCOC(=O)Cc1cccc2ccccc12` was “inactive”.

As for `CC(C)c1ccc2cc(C(C)C)ccc2c1`, the compound was called inactive.

On to `CC(C)(C)c1ccc(-c2ccc(C(C)(C)C)cc2)cc1`, for which the compound was classed as inactive. In the case of `CC(C)(C)c1ccc(OC(=O)c2ccccc2O)cc1`, the compound was called inactive. `COC(=O)c1c(C)cc(O)c(C)c1O`: the AC50 was 55.5 µM (active). As to `CC=C1CC2C=CC1C2` (stereo not given), the call was inactive. `NC(=O)N=NC(N)=O`: the compound was classed as inactive. Regarding `CC1=CC[C@H]2C[C@@H]1C2(C)C`, the compound was called inactive. In the case of `CC/C=C\C/C=C\C/C=C\CCCCCCCC(=O)O`, the result was inactive. With `O=C(c1ccccc1)C1CCC1`, the outcome was inactive. Consider `O=C(O)CCCC[C@@H]1SC[C@@H]2NC(=O)N[C@@H]21`, for which the compound was called inactive. With `CCCCCCCC/C=C\CCCCCCCC(=O)OCCO`, the result was inactive. For `O=C(C(Cl)Cl)N1CCOC12CCCCC2`, the result was inactive.

For `Oc1ccc(Cl)cc1Cc1cc(Cl)ccc1O`, the AC50 is 11.9 µM (active). On to `CC1=NN(c2cc(S(=O)(=O)O)ccc2Cl)C(=O)C1N=Nc1ccccc1` (stereo not given), for which the call was inactive. On to `CCCCC/C=C\C/C=C\CCCCCCCC(=O)OC`, for which the compound was classed as inactive. Still for that read-out and setting: in the case of `CC(C)(C)c1ccc(N)cc1` it was “inactive”.

As to `CCCCCCCCO[C@@H]1O[C@H](CO)[C@@H](O)[C@H](O)[C@H]1O`, the result was inactive.

In the case of `Cc1ccc(C(C)c2ccc(C)c(C)c2)cc1C`, the AC50 is 68.1 µM (active). For the compound `O=C1CCCC1`, the result was inactive.

In the case of `CC(=O)OC(C)C`, the result was inactive. As for `O=S1(=O)OC(c2ccc(O)cc2)(c2ccc(O)cc2)c2ccccc21`, the compound was called inactive. With `Cc1cc(C)c(C(=O)O)c(C)c1`, the result was inactive. In the case of `CC(=O)[C@H]1[C@H](C#N)C[C@H]2[C@@H]3CC=C4C[C@@H](O)CC[C@]4(C)[C@H]3CC[C@@]21C`, the compound was called inactive. As to `O=S(=O)(O)c1ccccc1C=Cc1ccc(-c2ccc(C=Cc3ccccc3S(=O)(=O)O)cc2)cc1`, the AC50 is 65.5 µM (active).

As a reminder, the AC50 is the concentration giving half of the maximal activity seen.
